From PubChem BioAssay
Calls of active or inactive are those of the source. Unless noted, no rule for the calls is given here.

Key:
[1] = tested on: Wnt5a (protein binding on small-molecule microarray); assay: Wnt5a binders on small-molecule microarray, primary screen, biophysical, 635/667 nm fluorescence (AID 1142); details: 635 nm fluorescence, higher = more signal;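 also: fluorescence read at 667 nm with signal to noise per printed feature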
[2] = cell viability in Huh7 cells, primary screen, cytotoxicity control for HCV replication inhibitor project, CellTiter-Glo luminescence, basal, 48 h (AID 1143); details: Huh7 HCV replicon, higher = more signal, called active from +8 up or from −8 down;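 also: Huh7 hepatoma cells carrying a hepatitis C replication reporter with no stimulus; test concentration not given here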
[3] = P. aeruginosa biofilm formation inhibitors, primary screen, PAO1 strain, BacTiter-Glo luminescence, LB-PBS (AID 1144); details: 12 h, higher = more signal
[4] = CREB reporter modulators without forskolin, primary screen, cell-based, PC12, CRE-LacZ reporter, unstimulated (AID 1145); details: no forskolin, luminescence, 4.5 h, higher = more signal, called active from +8 up or from −8 down
[5] = CREB reporter modulators under forskolin, primary screen, cell-based, PC12, CRE-LacZ reporter, forskolin-stimulated (AID 1146); details: luminescence, 4.5 h, higher = more signal, called active from +8 up or from −8 down;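 also: PC12 cells with 6xCRE LacZ reporter stimulated by forskolin 10 µM; beta-galactosidase reporter signal reflecting CREB driven transcription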
[6] = biological target: Streptavidin (Streptomyces avidinii) (UniProt P22629); assay: streptavidin binders on small-molecule microarray, primary screen, artefact control for SMM compound annotation, biophysical, 635/667 nm fluorescence (AID 1147); details: streptavidin binding, higher = more signal;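 also: signal reflects streptavidin binding to arrayed compounds as a control protein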
[7] = small-molecule binders of probe aInhba, primary screen, biochemical, small-molecule microarray, 635/667 nm fluorescence (AID 1148); details: higher = more signal;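 also: score merges 667nm spot fluorescence with signal-to-noise for antibody binding to printed compounds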
[8] = biological target: Torsin-1A (Homo sapiens) (UniProt O14656); assay: torsin A binders from cell lysate, primary screen, small-molecule microarray, wild-type, 635/667 nm (AID 1149); details: COS7 hTOR1A-WT lysate, 635 nm fluorescence, higher = more signal
[9] = biological target: Torsin-1A (Homo sapiens) (UniProt O14656); assay: small-molecule binders of mutant TOR1A in lysate, primary screen, cell lysate, small-molecule microarray, COS7 lysate, 635/667 nm fluorescence (AID 1150); details: COS7 hTOR1A mutant lysate, 635 nm fluorescence, higher = more signal;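 also: score pools 667 nm emission and signal to noise measuring lysate protein binding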
[10] = tested on: Sonic hedgehog protein (Shh); assay: small-molecule binders of Shh protein, primary screen, biochemical, small-molecule microarray, 635/667 nm fluorescence (AID 1151); details: small-molecule microarray binding, 635 nm fluorescence; higher = more signal;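 also: Shh protein binding to compounds spotted on small-molecule microarray slides; score combines spot fluorescence intensity with signal-to-noise across triplicate slides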
[11] = E. coli DRC41 culture turbidity changes, primary screen, E. coli filamentation inducer project, strain DRC41, OD650, 48 h (AID 1152);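 also: E. coli MC1000 strain DRC41 lacking acrAB efflux pump and sulA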; details: E. coli DRC41 (acrAB sulA), higher = more signal, called active from +8 up or from −8 down
[12] = small-molecule binders of probe aLefty1, primary screen, biochemical, small-molecule microarray, 635/667 nm fluorescence (AID 1153); details: higher = more signal;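 also: score merges spot fluorescence with signal-to-noise ratio from the scanned slide images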
[13] = PSAC antagonists in infected red cells, primary screen, cell-based, P. falciparum Indochina, OD700, 1 h (AID 1154); details: P. falciparum Indochina infected RBC osmotic lysis, higher = more signal, called active from +8 up or from −8 down
[14] = PSAC antagonists in infected red cells, primary screen, cell-based, P. falciparum Indochina, OD700, 2 h (AID 1155);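 also: lysis reports solute entry through the parasite surface anion channel PSAC; channel blockers reduce lysis of infected cells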; details: P. falciparum Indochina infected erythrocytes, osmotic lysis OD700; higher = more signal, called active from +8 up or from −8 down
[15] = osmotic lysis modulators in infected erythrocytes, primary screen, PSAC antagonist project, cell-based, P. falciparum Indochina, OD700, 3 h (AID 1156); details: higher = more signal, called active from +8 up or from −8 down
[16] = PSAC antagonists in infected red cells, primary screen, cell-based, P. falciparum Indochina, OD700, 18 h (AID 1157); details: P. falciparum Indochina infected erythrocytes, osmotic lysis OD700, 18 h; higher = more signal, called active from +8 up or from −8 down
[17] = modulators of S6 phosphorylation in cells, primary screen, cell-based, A549, cytoblot, luminescence, serum-stimulated (AID 1158); details: A549 phospho-S6 cytoblot, 5 h, higher = more signal;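 also: serum-stimulated A549 lung adenocarcinoma cells; signal is phosphorylated S6 detected by cytoblot immunostaining with HRP secondary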
[18] = biological target: NADPH oxidase 2 (Homo sapiens) (UniProt P04839); assay: NOX2-dependent H2O2 signal modulators, primary screen, NOX inhibitor project, cell-based, HEK293-NOX2, PMA-stimulated, Amplex Red fluorescence (AID 1159); details: 45 min, higher = more signal, called active from +8 up or from −8 down; also: test concentration not given here
[19] = biological target: NADPH oxidase 4 (Homo sapiens) (UniProt Q9NPH5); assay: NOX4-dependent H2O2 signal modulators, primary screen, NOX inhibitor project, cell-based, HEK293-NOX4, tetracycline-induced, Amplex Red fluorescence (AID 1160); details: 45 min, higher = more signal, called active from +8 up or from −8 down
[20] = biological target: NADPH oxidase 5 (Homo sapiens) (UniProt Q96PH1); assay: NOX5-dependent H2O2 signal modulators, primary screen, NOX inhibitor project, cell-based, HEK293-NOX5, Amplex Red fluorescence (AID 1161); details: HEK293-NOX5, ionomycin, 45 min, higher = more signal
NADPH oxidase 5 (Homo sapiens), sequence (Q96PH1 whole entry, looked up): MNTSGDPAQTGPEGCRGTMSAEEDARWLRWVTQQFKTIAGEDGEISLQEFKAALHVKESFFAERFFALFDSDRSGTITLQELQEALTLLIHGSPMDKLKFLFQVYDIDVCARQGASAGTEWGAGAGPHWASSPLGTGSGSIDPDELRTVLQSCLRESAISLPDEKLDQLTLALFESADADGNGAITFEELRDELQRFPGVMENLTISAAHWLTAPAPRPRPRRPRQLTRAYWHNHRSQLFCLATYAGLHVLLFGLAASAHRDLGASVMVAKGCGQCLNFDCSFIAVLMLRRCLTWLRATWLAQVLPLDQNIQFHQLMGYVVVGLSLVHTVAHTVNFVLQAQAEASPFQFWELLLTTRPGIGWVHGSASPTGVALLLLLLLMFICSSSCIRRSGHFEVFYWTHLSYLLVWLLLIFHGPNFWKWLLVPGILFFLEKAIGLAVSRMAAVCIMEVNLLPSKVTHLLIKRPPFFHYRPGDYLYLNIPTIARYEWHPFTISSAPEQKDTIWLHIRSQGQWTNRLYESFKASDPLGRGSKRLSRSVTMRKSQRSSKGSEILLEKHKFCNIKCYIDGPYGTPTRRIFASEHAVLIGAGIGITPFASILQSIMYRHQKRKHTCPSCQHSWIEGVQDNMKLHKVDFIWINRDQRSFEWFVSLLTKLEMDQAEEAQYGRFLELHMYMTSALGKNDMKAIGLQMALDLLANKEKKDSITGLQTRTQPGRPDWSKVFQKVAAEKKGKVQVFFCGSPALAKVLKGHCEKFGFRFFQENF

Torsin-1A (Homo sapiens), sequence (O14656 whole entry, looked up): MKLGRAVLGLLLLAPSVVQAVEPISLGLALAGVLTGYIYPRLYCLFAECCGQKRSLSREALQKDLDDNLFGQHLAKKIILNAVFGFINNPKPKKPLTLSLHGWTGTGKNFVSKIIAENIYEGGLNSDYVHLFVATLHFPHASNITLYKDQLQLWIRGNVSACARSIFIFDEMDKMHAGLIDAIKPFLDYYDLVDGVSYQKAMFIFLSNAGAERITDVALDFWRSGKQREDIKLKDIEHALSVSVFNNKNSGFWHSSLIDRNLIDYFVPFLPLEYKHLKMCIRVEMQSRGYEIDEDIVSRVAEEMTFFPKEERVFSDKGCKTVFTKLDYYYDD
NADPH oxidase 4 (Homo sapiens), sequence (Q9NPH5 whole entry, looked up): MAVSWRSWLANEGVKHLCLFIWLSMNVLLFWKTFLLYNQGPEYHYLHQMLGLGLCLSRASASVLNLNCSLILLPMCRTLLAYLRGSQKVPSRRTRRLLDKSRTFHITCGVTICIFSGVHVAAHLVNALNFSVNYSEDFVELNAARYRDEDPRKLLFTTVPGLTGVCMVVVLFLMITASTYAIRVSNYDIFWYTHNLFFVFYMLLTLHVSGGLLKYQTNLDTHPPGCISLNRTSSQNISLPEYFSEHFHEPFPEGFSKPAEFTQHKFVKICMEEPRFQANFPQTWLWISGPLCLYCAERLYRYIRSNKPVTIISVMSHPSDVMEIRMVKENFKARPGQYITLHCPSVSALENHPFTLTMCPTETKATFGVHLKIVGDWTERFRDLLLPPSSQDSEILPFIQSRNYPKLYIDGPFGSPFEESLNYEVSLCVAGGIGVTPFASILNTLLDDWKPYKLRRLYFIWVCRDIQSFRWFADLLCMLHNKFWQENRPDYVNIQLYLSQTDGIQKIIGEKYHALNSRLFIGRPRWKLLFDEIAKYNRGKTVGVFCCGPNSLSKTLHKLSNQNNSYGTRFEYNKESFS
NADPH oxidase 2 (Homo sapiens), sequence (P04839 whole entry, looked up): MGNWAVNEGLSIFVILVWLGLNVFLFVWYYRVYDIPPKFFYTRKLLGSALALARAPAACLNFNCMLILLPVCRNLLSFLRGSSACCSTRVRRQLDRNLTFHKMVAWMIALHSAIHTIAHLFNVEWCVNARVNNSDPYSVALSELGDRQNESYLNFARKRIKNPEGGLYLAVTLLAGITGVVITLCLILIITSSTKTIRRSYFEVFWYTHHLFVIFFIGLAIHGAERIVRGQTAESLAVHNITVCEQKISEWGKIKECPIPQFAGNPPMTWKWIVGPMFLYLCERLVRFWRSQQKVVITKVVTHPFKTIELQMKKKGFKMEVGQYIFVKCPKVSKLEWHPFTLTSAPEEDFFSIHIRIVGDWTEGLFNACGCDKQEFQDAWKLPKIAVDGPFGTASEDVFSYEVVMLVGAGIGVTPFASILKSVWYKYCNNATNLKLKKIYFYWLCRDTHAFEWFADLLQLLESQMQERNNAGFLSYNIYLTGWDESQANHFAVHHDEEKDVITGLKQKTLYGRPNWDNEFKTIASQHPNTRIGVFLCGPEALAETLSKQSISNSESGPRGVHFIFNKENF
Streptavidin (Streptomyces avidinii), sequence (P22629 whole entry, looked up): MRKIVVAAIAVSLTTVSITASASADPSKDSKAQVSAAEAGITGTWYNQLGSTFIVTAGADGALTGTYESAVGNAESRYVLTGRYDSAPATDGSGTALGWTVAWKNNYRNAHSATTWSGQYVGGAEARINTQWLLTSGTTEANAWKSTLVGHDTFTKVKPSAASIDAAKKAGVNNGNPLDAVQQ

| Structure (SMILES) | composite z-score [1] | z-score [2] | z-score [3] | z-score [4] | z-score [5] | composite z-score [6] | composite z-score [7] | composite z-score [8] | composite z-score [9] | composite z-score [10] | z-score [11] | composite z-score [12] | z-score [13] | z-score [14] | z-score [15] | z-score [16] | z-score [17] | z-score [18] | z-score [19] | z-score [20] |
| --- | --- | --- | --- | --- | --- | --- | --- | --- | --- | --- | --- | --- | --- | --- | --- | --- | --- | --- | --- | --- |
| CCOC(=O)[C@H](Cc1ccccc1)NC(=O)CCC1CC(OC(=O)NCCc2ccc(F)cc2)CC2(CCCC(COC(=O)NCCC(C)C)O2)O1 (stereo not given in full) | 0.446 | 0.0118 (inactive) | -0.275 (inactive) | 1.09 (inactive) | 0.956 (inactive) | 0.496 | -0.183 | 0.0817 | 0.34 | 1.68 | -0.15 (inactive) | 0.145 | -1.5 (inactive) | -0.302 (inactive) | 0.005 (inactive) | 0.0777 (inactive) | 0.429 | -0.0979 (inactive) | 0.397 (inactive) | 0.7 |
| CO[C@H]1COC(=O)CCC[C@H](C)[C@H](OC)COC(=O)CC=C[C@@H]1C | -0.225 | -1.15 (inactive) | -0.339 (inactive) | -1.29 (inactive) | -0.46 (inactive) | 0.116 | -0.154 | 1.78 | 1.64 | 1.79 | 0.928 (inactive) | -0.0626 | -0.972 (inactive) | -1.26 (inactive) | 0.232 (inactive) | -1.45 (inactive) | 1.18 | -0.0777 (inactive) | 0.862 (inactive) | 0.381 |
| O=C1C2=CC[C@H]3C(=O)N(Cc4ccccc4)C(=O)[C@H]3[C@H]2[C@H](O)[C@@H]2O[C@H]12 | -0.134 | -6.84 (inactive) | 0.252 (inactive) | 0.518 (inactive) | 25 (active) | -0.0955 | -0.128 | 0.367 | 0.216 | -0.575 | -0.536 (inactive) | -0.379 | 0.472 (inactive) | 0.147 (inactive) | -0.178 (inactive) | 0.157 (inactive) | -0.451 | -1.41 (inactive) | 0.16 (inactive) | 0.44 |
| COC(=O)[C@H](C)NC(=O)CCC1CC(OC(=O)NCc2cccc3ccccc23)CC2(CCCC(COC(=O)NCCC(C)C)O2)O1 (stereo not given in full) | 0.0905 | -0.842 (inactive) | -0.386 (inactive) | -0.522 (inactive) | -0.135 (inactive) | -0.224 | -0.0695 | 0.181 | 0.205 | 0.683 | 0.782 (inactive) | 0.423 | 6.93 (inactive) | 0.663 (inactive) | -0.355 (inactive) | 0.197 (inactive) | -0.463 | 1.74 (inactive) | 0.703 (inactive) | 1.52 |
| CCN1C(=O)[C@H]2[C@H]3[C@H](O)[C@H](O)CC(=NO[C@@H](C)c4cc(-c5c(C)cc(C)cc5C)no4)[C@@H]3CC[C@H]2C1=O | 0.266 | -1.74 (inactive) | 0.847 (inactive) | 2.08 (inactive) | 0.205 (inactive) | 0.203 | 0.0756 | 1.22 | 1.33 | 1.15 | 0.663 (inactive) | -0.103 | 2.34 (inactive) | 0.496 (inactive) | 0.504 (inactive) | 0.588 (inactive) | -0.428 | 0.204 (inactive) | 0.175 (inactive) | 0.211 |
| CC(C)[C@@H](OCc1ccccc1)[C@H](C)C=NOC[C@@H](O)[C@H]1O[C@@H]2OC(C)(C)O[C@@H]2[C@H]1O | 0.332 | 0.226 (inactive) | 0.0464 (inactive) | -0.408 (inactive) | 0.307 (inactive) | 1.61 | -0.0695 | 0.298 | 0.284 | 0.587 | -1.74 (inactive) | -0.25 | 0.0248 (inactive) | -0.211 (inactive) | 0.122 (inactive) | 0.124 (inactive) | -0.898 | 1.09 (inactive) | -1.94 (inactive) | 0.165 |
| COc1ccc(COC(=O)NN=C2C[C@@H](O)[C@@H](O)[C@@H]3[C@@H]4C(=O)N(C5CCCCC5)C(=O)[C@@H]4CC[C@@H]23)cc1 | 0.0311 | -0.252 (inactive) | 0.755 (inactive) | 2.32 (inactive) | 0.0868 (inactive) | 0.576 | -0.0774 | -0.367 | 0.223 | -0.791 | -0.83 (inactive) | 0.94 | 6.59 (inactive) | 1.25 (inactive) | 0.101 (inactive) | 0.622 (inactive) | -0.185 | -0.623 (inactive) | -0.069 (inactive) | 0.391 |
| CCc1cc2c(nc1CC)CCN(CCC(C)=NOC(C)CN1CCCCc3nc(C)c(C)cc31)C2 (stereo not given) | 0.393 | -3.02 (inactive) | 0.227 (inactive) | 2.08 (inactive) | 0.633 (inactive) | 0.88 | 0.0713 | 2.23 | 1.08 | 1.58 | -1.74 (inactive) | 0.131 | 5.84 (inactive) | 0.499 (inactive) | 1.54 (inactive) | 0.539 (inactive) | -0.408 | -3.06 (inactive) | -3.1 (inactive) | -2.84 |
| CCCNC(=O)OC[C@H]1O[C@H](CCON=C2c3cc(OC)ccc3O[C@H](c3cccc(OC)c3)[C@H]2O)C=C[C@@H]1Oc1ccc(OC)cc1 | 0.298 | -0.69 (inactive) | 0.298 (inactive) | 4.37 (inactive) | 0.469 (inactive) | 0.474 | -0.0011 | 0.442 | 0.818 | 0.436 | 0.447 (inactive) | -0.0637 | 3.13 (inactive) | 0.855 (inactive) | 0.431 (inactive) | 0.563 (inactive) | -0.641 | 0.461 (inactive) | 0.455 (inactive) | -0.473 |
